Test results published in the supplement of paper PMC9402605.
± gives the standard deviation of the averaged measurements.

These molecules were tested on Caenorhabditis elegans N2 (assay: egg-laying rate relative to DMSO control (serotonin + nicotine background) (fraction of control); higher = more egg-laying). Conditions: background: 12.3 mM serotonin + 7.7 mM nicotine; 60 µM; 1 h.
Description: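 About 20 young-adult wild-type C. elegans (N2) per well in 96-well plates were exposed to 60 uM compound for 1 h at room temperature, either in M9 buffer (to find stimulators) or in 12.3 mM serotonin + 7.7 mM nicotine (NS, to find inhibitors). Eggs per worm per hour were counted by automated imaging and normalised to the mean of proximal DMSO control wells. Values average the primary screen and two retests of the worm-active (wactive) Egl modulators.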

Structure (SMILES)	egg-laying rate
c1csc(-c2cnc3ccccc3n2)c1 [wact-21]	0.816 ± 0.081
O=[N+]([O-])c1ccc(N2CCN(CC3CC4C=CC3C4)CC2)cc1 (stereo not given) [wact-46]	1.34 ± 0.22
COc1ccc(C=Cc2ccccn2)cc1 [wact-622]	0.373 ± 0.18
CCc1ccc(-c2cn3ccsc3n2)cc1 [wact-434]	0.474 ± 0.18
Cc1ccccc1C(=O)NCCc1ccccc1 [wact-406]	0.394 ± 0.22
Cc1ccc(-c2cnc(-c3ccncc3)o2)cc1 [wact-23]	0.55 ± 0.19
O=C1CC(N2CCN(c3ccc([N+](=O)[O-])cc3)CC2)C(=O)N1c1ccccc1F (stereo not given) [wact-56]	1.06 ± 0.17
O=[N+]([O-])c1ccc(N2CCc3ccccc3C2)nc1 [wact-421]	0.435 ± 0.099
CCC1CCC(N2CCN(c3ccc([N+](=O)[O-])cc3)CC2)CC1 (stereo not given) [wact-6]	0.999 ± 0.56
Clc1ccc(-c2cn3ccsc3n2)cc1 [wact-1]	0.584 ± 0.24
Ic1cccc(-c2nnc(-c3ccccc3)o2)c1 [wact-51]	0.995 ± 0.094
O=C(Nc1ccc(I)cc1)c1ccco1 [wact-27]	0.759 ± 0.099
Fc1ccc(-c2cn3ccsc3n2)cc1 [wact-433]	0.471 ± 0.016
Cc1ccccc1C(=O)NCCSC1CCCCC1 [wact-494]	0.524 ± 0.2
O=C(Nc1cccc(Cl)c1)N1CCN(c2ccc([N+](=O)[O-])cc2)CC1 [wact-31]	1.03 ± 0.29
O=[N+]([O-])c1ccc(N2CCN(CC3CC=CCC3)CC2)cc1 (stereo not given) [wact-47]	1.13 ± 0.076
O=[N+]([O-])c1ccc(CSc2ccc(Cl)cc2)cc1 [wact-3]	0.473 ± 0.36
Brc1cccc(-c2cn3ccccc3n2)c1 [wact-435]	0.712 ± 0.25
O=[N+]([O-])c1ccc(N2CCN(CC3CCCCC3)CC2)cc1 [wact-45]	0.994 ± 0.16
CCCCOC(=O)Nc1ccc([N+](=O)[O-])cc1 [wact-419]	0.733 ± 0.18
O=[N+]([O-])c1ccc(-n2ccc3ccccc32)cc1 [wact-213]	0.444 ± 0.061
Cc1ccn2cc(-c3ccc(F)cc3)nc2c1 [wact-436]	0.478 ± 0.25
CCOc1ccc(C(=O)c2cccs2)cc1 [wact-471]	1.02 ± 0.22
CCSc1nnc(-c2ccc(Cl)cc2Cl)o1 [wact-4]	0.795 ± 0.052
c1ccc(CSc2nnc(-c3ccccc3)o2)cc1 [wact-38]	0.966 ± 0.24
